# Measured values as given in PubChem BioAssay.
# Values without a mark were called inactive. Active and inactive are the calls of the source. Rule as the data show it, unless noted: active = inhibition above about 30%; inactive = the rest.
# Experiments:
# [1] = target: Nuclear receptor coactivator 3 (Homo sapiens) (UniProt Q9Y6Q9); assay: SRC3 coactivator transcriptional activity inhibitors, confirmation, cell-based, luminescence, quadruplicate (AID 588792;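 active = mean inhibition over 43.08%, the solvent-only control mean plus 3 SD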;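 also: 0% = DMSO treated cells and 100% = gossypol at 36 µM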); conditions: HEK293 GAL4-SRC3 luciferase reporter, at 3.6 µM, active compounds read high
# Nuclear receptor coactivator 3 (Homo sapiens), sequence (Q9Y6Q9 whole entry, looked up, the tested form may be a part): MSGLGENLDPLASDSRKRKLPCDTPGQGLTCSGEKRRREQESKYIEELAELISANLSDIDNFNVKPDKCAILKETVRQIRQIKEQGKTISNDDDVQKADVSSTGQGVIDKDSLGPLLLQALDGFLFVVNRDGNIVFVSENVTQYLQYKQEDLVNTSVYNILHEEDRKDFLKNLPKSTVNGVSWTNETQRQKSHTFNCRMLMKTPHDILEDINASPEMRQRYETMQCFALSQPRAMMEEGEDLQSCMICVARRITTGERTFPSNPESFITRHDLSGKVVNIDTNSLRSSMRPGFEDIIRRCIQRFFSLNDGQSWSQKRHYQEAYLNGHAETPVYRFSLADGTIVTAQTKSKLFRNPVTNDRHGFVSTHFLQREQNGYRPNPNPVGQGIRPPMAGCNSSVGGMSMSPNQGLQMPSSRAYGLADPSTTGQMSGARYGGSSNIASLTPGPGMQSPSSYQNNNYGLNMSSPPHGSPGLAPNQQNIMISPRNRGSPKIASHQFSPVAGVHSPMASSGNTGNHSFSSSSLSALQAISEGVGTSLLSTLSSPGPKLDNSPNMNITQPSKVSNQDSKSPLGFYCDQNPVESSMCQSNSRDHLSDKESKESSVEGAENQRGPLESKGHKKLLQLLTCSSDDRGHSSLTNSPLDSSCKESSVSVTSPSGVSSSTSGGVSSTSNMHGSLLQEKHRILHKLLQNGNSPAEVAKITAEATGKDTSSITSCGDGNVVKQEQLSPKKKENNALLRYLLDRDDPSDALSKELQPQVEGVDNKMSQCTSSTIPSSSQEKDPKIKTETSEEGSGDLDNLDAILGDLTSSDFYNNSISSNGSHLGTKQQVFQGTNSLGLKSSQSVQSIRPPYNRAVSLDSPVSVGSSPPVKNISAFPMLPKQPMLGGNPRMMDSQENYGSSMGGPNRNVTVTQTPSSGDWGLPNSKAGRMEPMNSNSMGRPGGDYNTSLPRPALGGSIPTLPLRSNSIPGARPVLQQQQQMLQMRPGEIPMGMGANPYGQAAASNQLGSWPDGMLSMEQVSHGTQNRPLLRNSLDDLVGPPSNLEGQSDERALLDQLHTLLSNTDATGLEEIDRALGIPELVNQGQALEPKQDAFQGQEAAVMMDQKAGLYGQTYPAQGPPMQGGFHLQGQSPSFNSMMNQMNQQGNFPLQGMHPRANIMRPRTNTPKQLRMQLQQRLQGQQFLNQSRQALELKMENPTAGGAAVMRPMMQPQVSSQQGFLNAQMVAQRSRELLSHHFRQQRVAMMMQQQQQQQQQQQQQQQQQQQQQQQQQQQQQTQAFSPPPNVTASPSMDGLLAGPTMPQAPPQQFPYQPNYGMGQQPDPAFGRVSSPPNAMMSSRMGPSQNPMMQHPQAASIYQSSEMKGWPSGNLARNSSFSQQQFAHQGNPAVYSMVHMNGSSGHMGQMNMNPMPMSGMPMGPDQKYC
# [2] = system: transactivating tegument protein VP16 (Human herpesvirus 1), Gal4-VP16 luciferase reporter; assay: VP16 transactivation inhibitors, counter-screen for SRC3 inhibitor project, cell-based, luminescence, high throughput (AID 588794); conditions: mammalian cells, VP16-driven luciferase reporter luminescence; at 3.6 µM; active compounds read high
# [3] = target: Nuclear receptor coactivator 1 (Homo sapiens) (UniProt Q15788); assay: SRC1 coactivator transcriptional activity inhibitors, confirmation, cell-based, luminescence, quadruplicate (AID 588820;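 active = mean inhibition above 46.68%, the untreated control wells mean plus 3 SD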;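 also: 0% = DMSO wells and 100% = gossypol 36 µM treated wells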); conditions: HEK293 GAL4-SRC1 luciferase reporter, at 3.6 µM, active compounds read high
# Nuclear receptor coactivator 1 (Homo sapiens), sequence (Q15788 whole entry, looked up, the tested form may be a part): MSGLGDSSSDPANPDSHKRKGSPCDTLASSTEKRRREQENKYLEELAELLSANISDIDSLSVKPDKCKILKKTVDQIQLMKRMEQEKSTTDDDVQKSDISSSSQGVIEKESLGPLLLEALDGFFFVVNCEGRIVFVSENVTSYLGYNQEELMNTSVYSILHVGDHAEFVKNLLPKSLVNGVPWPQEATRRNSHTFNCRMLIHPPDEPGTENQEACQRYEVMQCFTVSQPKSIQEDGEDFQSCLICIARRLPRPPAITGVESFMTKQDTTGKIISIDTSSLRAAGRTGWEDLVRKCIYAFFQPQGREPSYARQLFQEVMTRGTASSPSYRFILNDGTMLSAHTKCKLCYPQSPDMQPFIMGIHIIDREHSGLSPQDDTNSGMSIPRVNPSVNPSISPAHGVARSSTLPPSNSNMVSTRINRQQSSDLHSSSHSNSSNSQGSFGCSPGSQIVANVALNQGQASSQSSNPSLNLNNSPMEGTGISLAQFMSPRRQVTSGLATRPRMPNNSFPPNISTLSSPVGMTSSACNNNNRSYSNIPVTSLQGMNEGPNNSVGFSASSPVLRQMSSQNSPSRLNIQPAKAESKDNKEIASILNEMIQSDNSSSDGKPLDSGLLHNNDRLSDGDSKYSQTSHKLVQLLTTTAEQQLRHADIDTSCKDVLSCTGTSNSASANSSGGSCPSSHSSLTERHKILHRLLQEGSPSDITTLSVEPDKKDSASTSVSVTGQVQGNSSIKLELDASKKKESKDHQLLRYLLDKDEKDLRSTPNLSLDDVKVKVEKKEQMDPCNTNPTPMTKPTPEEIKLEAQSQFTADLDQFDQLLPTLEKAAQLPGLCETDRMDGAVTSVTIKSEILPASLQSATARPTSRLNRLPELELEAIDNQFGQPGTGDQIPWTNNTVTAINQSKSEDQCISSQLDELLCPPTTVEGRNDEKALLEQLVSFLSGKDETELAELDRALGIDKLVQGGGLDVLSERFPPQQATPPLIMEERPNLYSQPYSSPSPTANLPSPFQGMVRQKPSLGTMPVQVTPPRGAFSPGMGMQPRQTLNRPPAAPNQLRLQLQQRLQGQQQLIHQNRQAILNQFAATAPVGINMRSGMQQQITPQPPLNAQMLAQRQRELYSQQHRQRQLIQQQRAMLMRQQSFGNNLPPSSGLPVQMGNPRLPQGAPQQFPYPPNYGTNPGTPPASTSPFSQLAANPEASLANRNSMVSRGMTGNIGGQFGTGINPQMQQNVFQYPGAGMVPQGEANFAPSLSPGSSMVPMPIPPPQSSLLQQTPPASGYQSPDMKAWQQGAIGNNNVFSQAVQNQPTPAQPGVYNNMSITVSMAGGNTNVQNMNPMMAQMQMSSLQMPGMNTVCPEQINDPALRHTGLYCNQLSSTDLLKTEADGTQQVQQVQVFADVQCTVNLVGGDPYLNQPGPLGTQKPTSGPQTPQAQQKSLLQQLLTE
# [4] = VP16 transactivation inhibitors, counter-screen for SRC1 inhibitor project, cell-based, luminescence, high throughput (AID 588824; in the data active = inhibition above about 25%); conditions: cell-based VP16 transactivation luciferase luminescence; at 3.6 µM; active compounds read high
# [5] = StAR promoter reporter inhibitors, counter-screen for LRH-1 inverse agonist project, cell-based, luminescence, high throughput (AID 651611; in the data active = inhibition above about 28%); conditions: StAR promoter luciferase reporter counterscreen, at 3.6 µM, active compounds read high
# [6] = target: Nuclear receptor subfamily 5 group A member 2 (Homo sapiens) (UniProt O00482); assay: LRH-1 (NR5A2) inverse agonists, retest, confirmation, cell-based, luminescence (AID 651613; in the data active = inhibition above about 42%;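 also: HEK293T cells co-transfected with LRH-1 and StAR promoter luciferase reporter; 0% = vehicle wells and 100% = parental cells lacking receptor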); conditions: cell-based LRH-1 luciferase reporter, inverse agonism; at 3.6 µM; active compounds read high
# Nuclear receptor subfamily 5 group A member 2 (Homo sapiens), sequence (O00482 whole entry, looked up): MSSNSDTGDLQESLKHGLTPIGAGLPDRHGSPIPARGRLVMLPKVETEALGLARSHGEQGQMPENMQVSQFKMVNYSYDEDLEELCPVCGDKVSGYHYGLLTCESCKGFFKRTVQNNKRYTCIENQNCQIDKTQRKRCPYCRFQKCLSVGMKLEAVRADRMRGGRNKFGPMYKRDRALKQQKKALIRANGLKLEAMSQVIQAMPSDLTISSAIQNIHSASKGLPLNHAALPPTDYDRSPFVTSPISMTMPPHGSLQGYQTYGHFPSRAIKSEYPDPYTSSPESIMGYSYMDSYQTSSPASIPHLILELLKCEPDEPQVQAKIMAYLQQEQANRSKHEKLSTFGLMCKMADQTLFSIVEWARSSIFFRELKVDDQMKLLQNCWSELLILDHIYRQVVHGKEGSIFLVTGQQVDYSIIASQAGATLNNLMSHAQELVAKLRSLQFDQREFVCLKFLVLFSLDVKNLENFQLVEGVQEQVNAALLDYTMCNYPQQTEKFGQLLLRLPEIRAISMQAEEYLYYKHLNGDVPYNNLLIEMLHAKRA
# [7] = target: Steroidogenic factor 1 (Homo sapiens) (UniProt Q13285); assay: SF1 (NR5A1) inverse agonists, counter-screen for LRH-1 inverse agonist project, cell-based, luminescence, high throughput (AID 651614; in the data active = inhibition above about 44%;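 also: cells cotransfected with StAR promoter reporter and SF1 expression vector; 0% = vehicle on cells with receptor and 100% = vehicle on cells lacking receptor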); conditions: cell-based SF1 luciferase reporter, at 3.6 µM, active compounds read high
# Steroidogenic factor 1 (Homo sapiens), sequence (Q13285 whole entry, looked up, the tested form may be a part): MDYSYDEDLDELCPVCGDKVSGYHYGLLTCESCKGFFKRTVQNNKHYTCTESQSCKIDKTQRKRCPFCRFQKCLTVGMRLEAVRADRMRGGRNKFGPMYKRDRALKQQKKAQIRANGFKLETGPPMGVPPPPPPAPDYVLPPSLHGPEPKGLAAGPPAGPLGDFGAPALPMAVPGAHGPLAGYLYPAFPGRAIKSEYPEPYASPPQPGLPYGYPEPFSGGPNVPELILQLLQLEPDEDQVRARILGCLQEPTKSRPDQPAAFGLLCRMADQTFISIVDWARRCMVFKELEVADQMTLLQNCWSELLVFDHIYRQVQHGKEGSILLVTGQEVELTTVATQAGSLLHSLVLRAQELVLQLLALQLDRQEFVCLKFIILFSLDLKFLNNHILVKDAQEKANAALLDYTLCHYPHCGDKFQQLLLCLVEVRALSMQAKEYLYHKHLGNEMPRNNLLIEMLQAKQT
# [8] = VP16 transactivation reporter inhibitors, counter-screen for LRH-1 inverse agonist project, cell-based, luminescence, high throughput (AID 651615; in the data active = inhibition above about 33%); conditions: Gal4-VP16 luciferase reporter cells, at 3.6 µM, active compounds read high
Structure (SMILES),inhibition [1],inhibition [2],inhibition [3],inhibition [4],inhibition [5],inhibition [6],inhibition [7],inhibition [8]
Cc1nc2ccc(NC(=O)c3cccs3)cc2c(=O)n1Cc1ccc(Cl)cc1,4.95%,15.8%,-3.3%,23.8%,27.4%,52.7% (active),55% (active),40.8% (active)
Cc1cc(C(C)(C)C)cc(C)c1C[n+]1ccc2ccccc2c1,41.4%,59.3% (active),11.7%,53.3% (active),30.7% (active),99.2% (active),69.1% (active),72.7% (active)
CCCc1nc2c(=O)n(C)c(=O)nc-2n(C)n1,70.5% (active),66.6% (active),18.4%,64% (active),56.5% (active),68.8% (active),72.8% (active),73.5% (active)
O=C(Nc1ccc(S(=O)(=O)N2CCCC2)cc1)c1ccc(CN2CCc3ccccc3C2)cc1,28.1%,56.4% (active),8.79%,56.9% (active),51.4% (active),74.5% (active),75.2% (active),68.7% (active)
CCc1ccccc1Nc1nn2c(=O)c3ccc(C(=O)NCc4ccccn4)cc3nc2s1,33.3%,61.3% (active),42%,59.9% (active),57.3% (active),67.3% (active),76% (active),72% (active)
O=C(O)C1CCCN1c1nc(-c2ccc(Cl)c(Cl)c2)cc(C(F)(F)F)n1 (stereo not drawn),53.8% (active),74.4% (active),48.3% (active),72.8% (active),74.5% (active),97.4% (active),91.4% (active),78.2% (active)
CCN(CC)c1ccc(C(=C2C=CC(=[N+](CC)CC)C=C2)c2ccc(N(CC)CC)cc2)cc1,85.3% (active),89.9% (active),60.9% (active),84.3% (active),85.6% (active),110% (active),97.1% (active),97.1% (active)
COc1ccc(N=C(NN)c2ccc3ccccc3n2)cc1,-51.2%,-47.1%,-105%,-65%,-92.3%,-81.3%,-83.5%,-96.2%
Cc1ccc(/C=C/C(=O)c2c(C)cc(C)[nH]c2=O)cc1,46.8% (active),40% (active),47% (active),46.4% (active),35.3% (active),42.8% (active),50.4% (active),60.4% (active)
CN(C)c1ccc(/C=C/c2ccc3ccccc3[n+]2C)cc1,62.3% (active),74.5% (active),32.4%,74.3% (active),58.5% (active),76.8% (active),76.6% (active),70.9% (active)
O=C1C(=O)c2cccnc2-c2ncccc21,99.2% (active),97.1% (active),97.1% (active),96.7% (active),99.4% (active),110% (active),99.5% (active),99.6% (active)
COc1ccc(C(=O)Nc2nnc(Cc3cccs3)s2)cc1OC,19%,54.2% (active),-3.67%,52.5% (active),51.5% (active),70.7% (active),66.1% (active),72.3% (active)
CC(C)(C)N(Cc1ccc2c(c1)OCO2)C(=O)/C=C\S(=O)c1ccccc1 (stereo not drawn),45% (active),38.2% (active),17.8%,38.1% (active),34.7% (active),56.4% (active),68.2% (active),61.6% (active)
CCN1/C(=C/c2ccc3ccccc3[n+]2CC)C=Cc2ccccc21,74% (active),86.2% (active),55.5% (active),84.7% (active),78.7% (active),110% (active),93% (active),89.3% (active)
N=c1c2c(-c3ccccc3)c(-c3ccccc3)n(Cc3ccco3)c2ncn1CCO,23.5%,54.5% (active),41%,56.2% (active),54.3% (active),64.8% (active),64% (active),74.8% (active)
Cc1ccc(S(=O)(=O)N(C)C)cc1NC(=O)c1cncc(Br)c1,22.1%,5.79%,8.59%,0.1%,44.1% (active),43% (active),47.6% (active),19.7%
CC[n+]1ccccc1/C=C1\Sc2ccc(C)cc2N1C,25.7%,64.6% (active),23.8%,67.7% (active),40% (active),75.7% (active),70.3% (active),74.5% (active)
Nc1nc2c(nnn2C2CC(O)C(CO)O2)c(=O)[nH]1 (stereo not drawn),78.7% (active),13.7%,13.6%,3.11%,51.8% (active),53.9% (active),44.1% (active),9.15%

Structure (SMILES),inhibition [1],inhibition [2],inhibition [3],inhibition [4],inhibition [5],inhibition [6],inhibition [7],inhibition [8]
COc1cccc(/C=N/Nc2ncnc3c2ncn3Cc2ccccc2)c1O,58.9% (active),31% (active),48% (active),28.4% (active),84.4% (active),99.4% (active),86.1% (active),78.3% (active)
CC1=NN(c2nc3ccccc3[nH]2)C(=O)C1Cc1ccccc1 (stereo not drawn),53.5% (active),68% (active),48.1% (active),67.5% (active),70.3% (active),101% (active),88.7% (active),83.6% (active)
COc1ccc(NC(=O)c2sc(=O)n(Cc3ccc(F)c(Cl)c3)c2C)cc1OC,24.2%,61.6% (active),18.5%,53.8% (active),54.3% (active),66.2% (active),70.5% (active),72.5% (active)
Cc1cc(C)nc(NC(N)=NCCc2ccccc2)n1,75.9% (active),46.3% (active),51.5% (active),49.1% (active),58.4% (active),109% (active),88.2% (active),93.5% (active)
O=[N+]([O-])c1cc(CN2CCN(c3ccccc3)CC2)c(O)c2ncccc12,48.3% (active),56.4% (active),9.05%,50.8% (active),59.3% (active),90.1% (active),85.7% (active),73.4% (active)
COc1ccc(-n2cc(-c3ccc(C)cc3)[n+]3c2SCC3)cc1,30.8%,55.1% (active),22.8%,51% (active),40.9% (active),83.5% (active),75.1% (active),74.9% (active)
N=c1c2c(-c3ccccc3)c(-c3ccccc3)n(Cc3ccccc3)c2ncn1CCO,26.6%,61% (active),39.8%,57.8% (active),57.2% (active),71.5% (active),73.1% (active),77.4% (active)
Cc1ccc(/C=C/c2ccc(N(C)C)cc2)[n+](C)c1,36.3%,56% (active),11.4%,50.1% (active),41.5% (active),78.5% (active),73% (active),67.4% (active)
CC(C)(C)c1ccc(/C=N/Nc2ccc(C(=O)O)cc2)cc1,28.4%,32.6% (active),13.3%,13.9%,-5.93%,-189%,-79.9%,-20.1%
CC1Cc2ccccc2N1c1ncnc(N)c1[N+](=O)[O-] (stereo not drawn),84.3% (active),68% (active),81.5% (active),65.6% (active),39.9% (active),63.6% (active),46.7% (active),82.4% (active)
COc1ccc(C(=O)Nc2cnn(Cc3ccc(Cl)cc3)c2)cc1OC,26.3%,52.7% (active),23.3%,51% (active),45% (active),51.8% (active),64% (active),63.1% (active)
COc1cccc(/C=N/NC(=O)c2c(C)nc3ccc(Cl)cn23)c1O,79.3% (active),78.5% (active),75.2% (active),73.9% (active),86.7% (active),102% (active),88.4% (active),83.5% (active)
Cc1cccc(NC(=O)c2cc(Cl)ccc2[N+](=O)[O-])c1,42.4%,27%,17.7%,51.4% (active),44.3% (active),51% (active),58.4% (active),33.2% (active)
O=C(Nc1ccc([N+](=O)[O-])cc1)c1ccc(Cn2cc([N+](=O)[O-])cn2)cc1,43.1% (active),58.7% (active),29.1%,56.1% (active),52.3% (active),77.3% (active),72.8% (active),74.4% (active)
Cc1ccc(N(CCC#N)C(=O)CCl)cc1C,54.3% (active),14.7%,7.31%,28.4% (active),14.8%,58.5% (active),49.2% (active),15.7%
CC1CC(C)C[N+](=C2C=C(N3CCCC3)CC(C)(C)C2)C1 (stereo not drawn),26.9%,66.7% (active),28.9%,71.5% (active),38.9% (active),110% (active),79.1% (active),91.2% (active)
Nc1cc2c3c(cccc3c1)C(=O)N(CCN1CCCC1)C2=O,16.8%,40.7% (active),38.9%,46.9% (active),60.5% (active),66.6% (active),61.6% (active),69.9% (active)
CCCCC(=O)NC(c1ccccc1)c1ccc2cccnc2c1O (stereo not drawn),53.3% (active),36.9% (active),27.8%,29.2% (active),60.3% (active),69.5% (active),63.6% (active),73% (active)
